The full list was thinned out, with hits kept by preference.
Pf Dd2 growth – Plasmodium falciparum Dd2 growth inhibition | P. falciparum Dd2 growth, SYBR Green, 72 h | Potency, µM (highest dose often 28.9 µM), for inactives: at the highest dose activity, negative = inhibition, usual class: inhibitors | 4.3% of 120,000 active; active means well fitted inhibition curve with a large enough effect;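 further: plate controls were DMSO vehicle for no effect and reference drug for full effect; nearly all actives have a fitted effect of over 65% in size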
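Readout: SYBR Green fluorescence, 485 nm excitation, 535 nm emission, after ~16 h lysis at 37C. Before that, Dd2-infected red cells (2.5% hematocrit) grew 72 h with compound, 29 uM top final concentration.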
Active calls of the source: *; i = inactive; [ ] = remark or other dose. Potency means the concentration at half of the fitted maximal effect.

SMILES	Pf Dd2 growth
CCOc1cc(-c2nc(C3CC(=O)N(c4ccc(OC)cc4)C3)no2)cc(OCC)c1OCC (configuration not stated)	-1%
CS(=O)(=O)N1CCC(C2CCNC2)CC1 (configuration not stated)	-2%
O=C1NCc2ccccc2CC12CCN(Cc1ccncc1Cl)C2 (configuration not stated)	10%
CC(C)C1CN(CC2CCC(N)CC2)CCC(=O)N1Cc1ccc(F)cc1 (configuration not stated)	-14%
Cc1c(C(=O)OC2CCC(C)CC2)[nH]c2c1C(=O)CC(c1ccc(F)cc1)C2 (configuration not stated)	-17%
Cc1cc(Br)cc2c1N(Cc1ccccc1OC(C)C)C(=O)C2=O	11µM*
CSc1cccc(NC(=O)O[C@@H]2CC[C@]3(C)C(CC[C@@H](O)[C@H]3CC(=O)NCc3ccccc3)[C@]2(C)CO)c1 (some centres not stated)	11µM*
O=C(COc1ccc(F)cc1)N1CCC(n2cc(-c3nc(C4CC4)no3)nn2)C1 (configuration not stated)	5.6µM*
CN(Cc1ccccc1)c1ccc(C(=O)N2CCC(CN3CCCC3=O)CC2)cn1	-11%
COc1cc(CCC(=O)N2CC(c3noc(C4CCCN4C(C)=O)n3)C2)on1 (configuration not stated)	14%
Cn1nccc1C(=O)N1CCc2ccc(NC(=O)C3(c4ccccc4)CC3)cc2C1	-6%
CN1CCC(OC2CCN(C(=O)c3cccc(C(F)(F)F)c3)CC2)CC1	-23%
CCCc1nnc([C@H]2CCN(C(=O)COC)C2)o1	4%[44.1 µM]
CC(C)CC(=O)Nc1cccc(-c2nc3ccccc3[nH]2)c1	22%
CCOc1ccc(C(=O)Nc2ccc3ncnc(N4CCCCC4)c3c2)cc1	i
Cc1ccc(OCCSc2nc3ccc(NC(=O)c4cccs4)cc3s2)cc1	1µM*
Cc1nn2c(c1-c1ccnn1C(C)C)N(Cc1cccc(C#N)c1)CCC2	-18%[44.1 µM]
CCO[C@H]1CN(Cc2ccc(OC)c(OCc3cccc(F)c3)c2)C[C@@H]1O	13µM*
C=Cc1ccc(Cn2c(C)c(CNCc3ccccc3C)c(C(=O)O)c2C)cc1	2%
Cc1ccc(C)c(Cn2c(-c3ccc(F)cc3)nc(C)c(CCO)c2=O)c1	i
COCC1CN(S(=O)(=O)c2c(C)noc2C)CC12CCNCC2 (configuration not stated)	2%
O=C(O)C1(O)CCN(c2ncc(F)c(N3CCOCC3)n2)CC1	-22%
CCc1nc2c(c(-c3ccc(O)cc3)n1)CN(Cc1ccc(OC)cc1)CC2	-17%
CCn1cc(S(=O)(=O)N2CCC(C(=O)N3CCCCCCNC(=O)CC3)CC2)cn1	2%
CN(C)Cc1nnc(C2CC(Nc3cncc(C(=O)N(C)C)n3)C2)n1C (configuration not stated)	-4%
SMILES	Pf Dd2 growth
Cc1noc(-c2ccc(OC(F)(F)F)cc2)c1C(=O)NCCCOC(C)C	i
Cc1c(C(=O)Nc2ccc(F)c(C(F)(F)F)c2)sc2nc(-c3ccccc3)cn12	11µM*
O=C(CN1C(=O)NC2(CCCCC2)C1=O)Nc1cc(F)ccc1F	40%
Cc1cc(SCC(=O)Nc2ccc(Cl)cc2)nc2ccccc12	i
Cc1ccc(C(=O)N[C@H]2CO[C@H]3[C@@H]2OC[C@@H]3Nc2nccc(C(C)(C)C)n2)cc1	11µM*
CCCC1(CO)CCCN(Cc2nnc(-c3cccnc3)o2)C1 (configuration not stated)	-4%
O=C1COc2ccc(Nc3cccc(F)c3)nc2CN1CCOc1ccccc1	-2%[44.1 µM]
O=Cc1ccc(-c2ccc(C(=O)O)cn2)cc1	10%[44.1 µM]
N#Cc1ccc(C(=O)N2CCC(n3cc(-c4nc(-c5ccccc5)no4)nn3)C2)cc1 (configuration not stated)	i
COc1cccc(-c2noc(Nc3ccc4c(c3)OCO4)n2)c1	-23%
OCC1(Cc2ccccc2C(F)(F)F)CCNCC1	-4%
CCn1c(-c2ccc(S(=O)(=O)N3CCOCC3)cc2)csc1=Nc1ccc(C)c(Cl)c1	-20%
O=C(Cn1cnc2sccc2c1=O)NC1CCCc2c1[nH]c1ccccc21 (configuration not stated)	-3%
O=C(NC1CCCN(C(=O)C2CC2)C1)c1cccc(Cn2cccn2)c1 (configuration not stated)	2%
Cc1ccccc1-c1cc(C(=O)NCCc2cnc[nH]2)c2c(c1)N(C)CCO2	i
Cn1nccc1CN1CCn2c(nnc2-c2ccc(Cl)cc2)C1	-12%
COc1ccc(-c2cc(N3CCC(NC(=O)Cc4c(F)cccc4Cl)CC3)n[nH]2)cc1	-19%
O=S(=O)(c1ccc(F)cc1F)N1CCCC(Cn2c(C3CC3)nc3cccnc32)C1 (configuration not stated)	i
Cc1ccc(C)c(CN2C(=O)c3ccccc3S(=O)(=O)c3ccc(C(=O)N4CCN(c5ccccc5)CC4)cc32)c1	5.6µM*
CC(C)N1CCC(CCN2C(=O)[C@H]3CNC[C@H]3C2=O)CC1	i
CC1(c2ccccc2)N(Cc2cccnc2)C(=O)OC12CCN(C(=O)Cc1ccccc1)CC2 (configuration not stated)	i
COc1cc(C2N=C(N)Nc3nc4ccccc4n32)ccc1OCCC(C)C (configuration not stated)	-25%
Cc1ccc(CNC(=O)c2cnn(-c3ccc(F)cc3F)c2C2CCN(C(=O)OC(C)(C)C)CC2)cc1	11µM*
CCOC(=O)C1CCN(C(=O)c2nn(-c3ccc(OC)c(Cl)c3)c(=O)c3c2c2ccccc2n3C)CC1	11µM*
COc1ccc(CN2CC[C@H](c3nnc(-c4ccco4)o3)C2)cc1	i
SMILES	Pf Dd2 growth
CCOc1cc(=O)n2c(c1C(=O)Nc1cc(Cl)ccc1C)CCCC2	8%
COc1ccc(-c2nc(-c3c(C)noc3C)cc3c2cc(-c2ccccc2)n3C)cn1	-26%[44.1 µM]
Cn1cccc1CN1CC[C@@H]2C(=O)NCCCCCCN(Cc3ccncc3)[C@@H]2C1	6.3µM*
O=C(Nc1cccc(Cl)c1)c1ccc(N2CC3CC(C2)[C@H]2CCCC(=O)N2C3)nc1 (some centres not stated)	-22%
CC(=O)N1CCOc2cc(S(=O)(=O)NC(C)c3ccccc3)c(Cl)cc21 (configuration not stated)	3%
O=C(Cc1cccs1)N1CCC(n2cc(-c3nc(C4CC4)no3)nn2)C1 (configuration not stated)	i
COc1ccc(-n2nc(C)c([C@H]3C=C[C@@H](OC(=O)N[C@H](C)c4ccccc4)C3)c2C)cc1	7.9µM*
COc1ccc(N2C(=O)CS(=O)(=O)C23C(=O)N(Cc2ccccc2)c2ccccc23)cc1 (configuration not stated)	-23%
COc1ccc(-c2cc(-c3cnc4[nH]ccc4c3)cn3cncc23)cc1	6.3µM*
Cc1cc(N2CCC(C)CC2)nc2ccc(NC(=O)Cc3ccccc3Br)cc12	-19%
COCCNC(=O)CCc1c(C)nn(-c2ccc(F)cc2)c1Oc1ccccc1F	-1%
Cc1ccc(Cl)cc1-n1ncc2c(N3CCCCCC3)ncnc21	17%
CCN1CCC2(Cc3ccccc3CN(C(=O)C3CCCC3)C2)C1 (configuration not stated)	8.9µM*
O=C([C@@H]1C[C@H](F)CN1S(=O)(=O)c1cccc(Cl)c1)N1CCCCC1	32%
CCN(CC)c1ccc2cc(-c3nnc(-c4cccc(Cl)c4)o3)c(=O)oc2c1	-2%
COc1ccc(OC)c(-c2cc(-c3ccccc3)nc3c(C)noc23)c1	i
O=C(c1c(F)cccc1F)N1CCC2(CC1)NC(=O)N(Cc1ccc(F)cc1)C2=O	-21%
